Screening data: PubChem BioAssay, several laboratories
Sampled rows, rich in hits. Any-hit rate of the full collection: about 4%.
MITF TRPM1 inh: inhibitors of MITF-dependent TRPM1 promoter reporter, primary screen, cell-based, SK-MEL-5, single point, luciferase | inhibition, % at 12.5 µM | AID 488899, 2010 | 330,000 compounds, 0.83% hits | SK-MEL-5 TRPM1 promoter luciferase, 24 h;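 active = mean inhibition across replicates of 60% or more, whatever share of single replicates reaches that level; inconclusive = some that reach 60%, reason not given; inactive = mean inhibition across replicates below 60%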
Peg3 promoter: Peg3 promoter-driven luciferase inhibitors, primary screen, cell-based, HeLa, luciferase luminescence; HeLa PEG-Prom luciferase reporter, overnight; inhibition, % at 20 µM; 360,000 compounds, 1.7% hits; AID 588405, 2011;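 active = inhibition of at least 50% at 20 µM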
HIF-2a block: HIF-2a reporter inhibitors, primary screen, luminescence, 786-0 RCC cells; 786-0 RCC cells HIF-2a reporter, luciferase luminescence, overnight; inhibition, % at 18.8 µM; 360,000 compounds, 0.72% hits; AID 624352, 2012;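 active = inhibition of the luminescence signal of 40% or more relative to plate controls, in a single-dose primary screen at 18.75 µM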
TWEAK-Fn14 inh: inhibitors of TWEAK-Fn14 signaling, primary screen, luciferase reporter cells, uHTS; TWEAK-stimulated Fn14 reporter cells, luciferase luminescence, 8 h; inhibition, % at 10 µM; 360,000 compounds, 2% hits; in the data active = inhibition above about 50%
TROY signal inh: inhibitors of TROY-driven NF-kB signaling, primary screen, Q293 LMP1-TROYcd cells, NF-kB luciferase, uHTS; Q293 LMP1-TROYcd NF-kB luciferase reporter, 4 h; inhibition, % at 10 µM; 360,000 compounds, 0.98% hits; AID 1347056, 2019;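 active = compounds whose plate-normalised and pattern-corrected inhibition of the luciferase reporter signal at the single screening dose is 50% or more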
LMP1 NFkB inh: EBV LMP1-driven NF-kappaB luciferase reporter inhibitors, primary screen, cell-based, luminescence, single point | inhibition, % at 12.5 µM | LMP1-induced NF-kappaB luciferase reporter cells | 350,000 compounds, 0.69% hits; in the data active = inhibition above about 41%; inconclusive = no clear call, values can overlap the other calls
Mdm2-MdmX confirm: retested Mdm2-MdmX interaction blockers, confirmation, cell-based, luminescence, single concentration, set 2. shares compounds with HIF-2a block. SaOS-2 split-luciferase Mdm2/MdmX complementation. inhibition, % at 8 µM. 740 compounds, 99% hits;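 active = mean inhibition of the luminescence signal across two replicates at or above 26 percent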
Target sequence (O15151 whole entry, looked up): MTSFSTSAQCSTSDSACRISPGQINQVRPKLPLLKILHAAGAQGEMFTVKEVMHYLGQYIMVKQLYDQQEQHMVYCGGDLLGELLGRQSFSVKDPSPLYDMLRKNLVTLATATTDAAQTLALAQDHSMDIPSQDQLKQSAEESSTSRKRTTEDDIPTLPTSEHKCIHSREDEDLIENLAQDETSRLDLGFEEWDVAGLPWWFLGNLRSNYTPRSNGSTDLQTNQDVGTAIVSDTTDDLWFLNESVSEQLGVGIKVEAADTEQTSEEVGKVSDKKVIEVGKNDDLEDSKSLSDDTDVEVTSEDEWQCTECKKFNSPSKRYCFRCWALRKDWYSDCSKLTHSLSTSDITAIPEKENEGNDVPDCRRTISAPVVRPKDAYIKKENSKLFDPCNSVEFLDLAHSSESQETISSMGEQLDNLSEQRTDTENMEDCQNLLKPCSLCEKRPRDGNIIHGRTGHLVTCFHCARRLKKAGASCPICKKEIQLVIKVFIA
Target sequence (Q00987 whole entry, looked up): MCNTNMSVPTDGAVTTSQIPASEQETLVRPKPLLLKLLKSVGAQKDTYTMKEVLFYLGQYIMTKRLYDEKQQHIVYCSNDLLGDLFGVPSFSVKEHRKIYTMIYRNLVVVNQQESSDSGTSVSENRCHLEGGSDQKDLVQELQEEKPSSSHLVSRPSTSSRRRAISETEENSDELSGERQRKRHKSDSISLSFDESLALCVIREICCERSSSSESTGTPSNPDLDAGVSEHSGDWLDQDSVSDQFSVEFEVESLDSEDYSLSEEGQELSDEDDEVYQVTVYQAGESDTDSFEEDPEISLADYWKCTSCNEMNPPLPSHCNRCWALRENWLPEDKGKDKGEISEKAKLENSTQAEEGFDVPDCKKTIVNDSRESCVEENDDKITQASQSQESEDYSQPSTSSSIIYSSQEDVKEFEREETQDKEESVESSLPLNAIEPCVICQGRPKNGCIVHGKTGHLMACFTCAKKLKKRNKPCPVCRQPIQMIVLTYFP
HIF-2a inh conf: HIF-2a reporter inhibitor retest, confirmation, luminescence, 786-0 RCC cells; inhibition, % at 18.8 µM; shares compounds with HIF-2a block; 1,800 compounds, 56% hits; AID 651580, 2012; HIF-2a luciferase reporter luminescence, overnight;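 active = mean inhibition across four replicates of at least 40 percent at the single tested concentration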
HIF-1a counter: HIF-1a luciferase reporter signal reduction – MiaPaCa-2 cells, single concentration, counter-screen for HIF-2a inhibitor project, confirmation; shares compounds with HIF-2a block; MiaPaCa-2 HIF-1a luciferase reporter, desferoxamine, overnight; inhibition, % at 18.8 µM; 1,800 compounds, 72% hits; AID 651589, 2012;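 active = mean inhibition of the reporter signal across four replicates at the single tested dose of 50% or more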
Large screens that a line does not name were inactive (follow-up assays come after a bar, where shown).

COCCCNC(=O)COc1ccc(-c2nccc(-c3ccccn3)n2)cc1	HIF-2a block 40 | HIF-2a inh conf inactive | HIF-1a counter inactive
COc1ccc(NC(=O)CSc2nnc3n2CCCCC3)cc1OC	none (no result: MITF TRPM1 inh)
Nc1nc(=O)n(C2CCC(CO)O2)cc1F (stereo not drawn)	none (no result: MITF TRPM1 inh, Peg3 promoter, LMP1 NFkB inh)
Cc1cc([N+](=O)[O-])ccc1P(=O)(O)c1ccc([N+](=O)[O-])cc1C	none
Cc1ccccc1CN1C(=O)c2ccccc2C1c1nnnn1C(C)C (stereo not drawn)	none (no result: MITF TRPM1 inh, Peg3 promoter, LMP1 NFkB inh)
O=C(NCc1cccnc1)/C(=C\c1ccc(-c2cccc(Cl)c2)o1)S(=O)(=O)c1ccccc1	MITF TRPM1 inh 90, Peg3 promoter 104, HIF-2a block 98, TWEAK-Fn14 inh 104, TROY signal inh 78 | HIF-2a inh conf 99 | HIF-1a counter 105
CCOC(=O)C1(CCOC)CCN(Cc2nc(C(C)C)cs2)CC1	none
CCOC(=O)C1=C(C)N=c2sc(=Cc3cc(Cl)c(OCC(=O)O)c(Cl)c3)c(=O)n2C1c1cccc(OC)c1 (stereo not drawn)	HIF-2a block 44 (no result: MITF TRPM1 inh, LMP1 NFkB inh) | HIF-2a inh conf 46 | HIF-1a counter inactive
O=C(N/N=C/c1c(O)ccc2ccccc12)c1ccc(Br)o1	LMP1 NFkB inh 61 | Mdm2-MdmX confirm 90
COc1cc(/C=C(/C(=O)c2cccs2)c2nc3ccccc3[nH]2)ccc1O	Peg3 promoter 103, HIF-2a block 68 | HIF-2a inh conf inactive | HIF-1a counter 104
COc1cc(C=CC(=O)c2ccccc2)cc(OC)c1OC	Peg3 promoter 97.5, HIF-2a block 37.5, TWEAK-Fn14 inh 78.5 (no result: MITF TRPM1 inh, LMP1 NFkB inh) | HIF-2a inh conf inactive | HIF-1a counter 95.1
O=C(NCc1cccnc1)c1cc(-c2ccccc2)on1	none
COc1ccc(NC(=O)CCC(=O)c2cccs2)cc1S(=O)(=O)Nc1ccc(Cl)cc1	none
Cn1nnnc1Sc1ncnc2scc(-c3ccc(F)cc3)c12	MITF TRPM1 inh 83, Peg3 promoter 97, HIF-2a block 78, TWEAK-Fn14 inh 57, LMP1 NFkB inh 71 | Mdm2-MdmX confirm 103
C/C(=N\Nc1cc(C)nc(-c2ccccc2O)n1)c1ccccc1O	TWEAK-Fn14 inh 55 | Mdm2-MdmX confirm 73
COC(=O)C(=Cc1ccc(OCc2ccc([N+](=O)[O-])cc2)c(OC)c1)C(=O)OC	HIF-2a block 81, TWEAK-Fn14 inh 91, TROY signal inh 57 | HIF-2a inh conf 82 | HIF-1a counter 101
Cc1cccc(C(=O)N2CCCCCC2)c1	none
Cc1cn([C@H]2C[C@H](O)[C@@H](CNCc3cccn3-c3nccs3)O2)c(=O)[nH]c1=O	none (no result: MITF TRPM1 inh)
CCCCCCc1cc2cc(C(=O)Nc3ccc(OC)cc3)c(=O)oc2cc1O	none
Cc1ccc(S(=O)(=O)N2CCCCC2C(=O)Nc2ccc(N(C)C)cc2)cc1 (stereo not drawn)	none
[2H]C(CCOS(N)(=O)=O)c1ccc(C(C)(C)C)cc1 (stereo not drawn)	MITF TRPM1 inh 83, Peg3 promoter 59, HIF-2a block 57 | HIF-2a inh conf 63 | HIF-1a counter inactive
CC1=C(C(=O)Nc2ccc([N+](=O)[O-])cc2)C(c2cccc(C(F)(F)F)c2)NC(=S)N1c1ccccc1 (stereo not drawn)	Peg3 promoter 88, HIF-2a block 56 | HIF-2a inh conf inactive | HIF-1a counter 60
Cc1sc(NC(=O)CN2CCOCC2)nc1-c1ccc2c(c1)CCN2S(=O)(=O)c1ccccc1	none
COc1ccc(-c2sc3cc4c(cc3c2C#Cc2ccc(N)cc2)OCO4)cc1	none
CCCn1c(Nc2nc3ccccc3n2C)nc2ccccc21	Peg3 promoter 90, HIF-2a block 91 | Mdm2-MdmX confirm 103 | HIF-2a inh conf 58 | HIF-1a counter 105
Cc1c(CCC(=O)N2CCC[C@H]2C(=O)O)c(=O)oc2c(C)c3oc4c(c3cc12)CCCC4	HIF-2a block 57 | HIF-2a inh conf 71 | HIF-1a counter inactive
COc1ccccc1NC(=O)NC1CC(=O)N(c2ccc3c(c2)OCCO3)C1 (stereo not drawn)	none
c1ccc2c(-c3cnc4cccnn34)cncc2c1	none (no result: MITF TRPM1 inh, LMP1 NFkB inh)
CCN(CC)S(=O)(=O)c1ccc(-c2cn3cc(Cl)ccc3n2)cc1	none
CC1(C(=O)Nc2ccc(F)cc2F)CCN1C(=O)Cc1ccccc1 (stereo not drawn)	none (no result: MITF TRPM1 inh, LMP1 NFkB inh)
COc1cc(/C=C/C(=O)N2CCCN(C(=O)/C=C/c3cc(OC)c(OC)c(OC)c3)CC2)cc(OC)c1OC	none
Cc1cc2nc(Sc3c([N+](=O)[O-])nc(C)n3Cc3ccccc3)[nH]c2cc1C	HIF-2a block 53, TWEAK-Fn14 inh 84 | HIF-2a inh conf inactive | HIF-1a counter inactive
CN(C)CC(CCC(CN(C)C)C(O)(c1ccccc1)c1ccccc1)C(O)(c1ccccc1)c1ccccc1 (stereo not drawn)	none (no result: MITF TRPM1 inh, Peg3 promoter, HIF-2a block, TWEAK-Fn14 inh, TROY signal inh, LMP1 NFkB inh) | Mdm2-MdmX confirm 103
O=C(Oc1c(-c2ccccc2)oc2ccccc2c1=O)c1ccccc1	none
Cc1ccc(N=Cc2ccc(N(C)C)cc2)cc1	none
CN(C)CCOC1c2ccccc2CCc2ccc3ccccc3c21 (stereo not drawn)	none
COc1ccc(C2C(C(=O)Nc3ccc(OC)c(OC)c3)c3ccccc3C(=O)N2C)cc1 (stereo not drawn)	none
CCOc1cc(/C=C2\COc3ccccc3C2=O)cc(Br)c1OCC(=O)N(C)C	MITF TRPM1 inh 89, Peg3 promoter 105, HIF-2a block 91, TWEAK-Fn14 inh 70, TROY signal inh 79 | HIF-2a inh conf 60 | HIF-1a counter 105
O=C(Nc1nc2ccccc2[nH]1)Nc1ccccc1F	none
Cc1c(C)c2ccc(OCc3ccc(C(=O)O)o3)c(C)c2oc1=O	HIF-2a block 50 | HIF-2a inh conf inactive | HIF-1a counter inactive
COc1cc(/C=C2/SC(=S)N(Cc3ccccc3)C2=O)ccc1OS(C)(=O)=O	none
O=C1NC(=O)c2cc(Br)cc3cccc1c23	none
Cc1nnc(SC(=O)N2c3ccccc3Sc3ccccc32)s1	MITF TRPM1 inh 76, Peg3 promoter 99, TWEAK-Fn14 inh 90, LMP1 NFkB inh inconclusive | Mdm2-MdmX confirm 103
CC(C)n1cnc2c(Nc3ccc(F)c(Cl)c3)nc(NCCO)nc21	none
